Here are results for 38 molecules from PubChem BioAssay (Tox21).

Several values for one entry are separate records, joined by “and”; a condition that tells them apart may be missing. Equal entries are not always repeated. Records with an inconclusive call do not appear. Where a call stands in place of a potency, no number is given. More than one record can exist for a structure, and the calls need not agree. Activity calls are given as the source filed them. Unless noted, calls follow the shape of the dose curve; as a rule, active = well fitted cell-killing curve with a large enough effect in the repeat runs (not every such curve was filed as active); inconclusive = weak or mixed curves, or effect the other way; inactive = no such curve, though single readings can be large or run the other way. Starred links: 1 amine or outer side, 2 acyl side, 3 side chain; linkers in the order of their positions; H or OH if unused. Positions of bridges follow the written chain, without caps; N, C: chain ends. Non-standard residues stand in square brackets, D forms with d. Residues, ends and D or L forms follow the SMILES beside them. Chains are numbered I, II in the order given. Actinocin(9to1) = Cc1c2oc3c(C)ccc(C(=O)[*:1])c3nc-2c(C(=O)[*:2])c(N)c1=O; NMeV = CN[C@H](C(=O)O)C(C)C; Sar = CNCC(=O)O

Chain of Bile acid receptor (Homo sapiens) (Q96RI1 whole entry, looked up): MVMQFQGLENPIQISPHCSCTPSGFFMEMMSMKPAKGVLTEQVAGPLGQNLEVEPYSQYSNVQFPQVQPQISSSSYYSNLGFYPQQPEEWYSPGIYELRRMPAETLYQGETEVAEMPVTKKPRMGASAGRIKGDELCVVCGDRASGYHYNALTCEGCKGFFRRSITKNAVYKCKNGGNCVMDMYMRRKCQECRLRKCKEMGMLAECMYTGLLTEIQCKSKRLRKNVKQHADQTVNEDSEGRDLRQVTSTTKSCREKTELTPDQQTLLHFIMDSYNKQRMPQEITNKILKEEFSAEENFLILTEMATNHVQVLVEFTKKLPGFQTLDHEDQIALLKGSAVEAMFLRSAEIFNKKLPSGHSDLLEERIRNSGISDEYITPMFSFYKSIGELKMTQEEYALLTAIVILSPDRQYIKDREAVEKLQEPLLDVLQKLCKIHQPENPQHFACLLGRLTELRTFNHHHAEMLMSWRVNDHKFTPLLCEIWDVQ

For the first experiment, the target named is Peroxisome proliferator-activated receptor delta (Homo sapiens) (UniProt Q03181). Put plainly: qHTS assay to identify small molecule antagonists of the peroxisome proliferator-activated receptor delta (PPARd) signaling pathway (AID 743215; active = well fitted inhibition curve with a large enough effect in the signal ratio in the repeat runs, not every such curve was filed as active; the % refers to the signal ratio;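 also: cells stimulated with agonist L165041 at 300 nM final during compound exposure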; also: potency is read from the fitted curve at half-maximal effect). Conditions: HEK293H PPARd-UAS-bla, beta-lactamase FRET ratio, antagonist, 17 h; series mostly up to 62 µM. In a few lines: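 PPARd-bla HEK293H cells (UAS-bla reporter) preincubated 5 h, then given compound plus 300 nM final L165041 agonist for 17 h at 37 C. Beta-lactamase activity read by LiveBLAzer B/G FRET substrate fluorescence after 2 h at room temperature.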
Chain of Peroxisome proliferator-activated receptor delta (Homo sapiens) (Q03181 whole entry, looked up): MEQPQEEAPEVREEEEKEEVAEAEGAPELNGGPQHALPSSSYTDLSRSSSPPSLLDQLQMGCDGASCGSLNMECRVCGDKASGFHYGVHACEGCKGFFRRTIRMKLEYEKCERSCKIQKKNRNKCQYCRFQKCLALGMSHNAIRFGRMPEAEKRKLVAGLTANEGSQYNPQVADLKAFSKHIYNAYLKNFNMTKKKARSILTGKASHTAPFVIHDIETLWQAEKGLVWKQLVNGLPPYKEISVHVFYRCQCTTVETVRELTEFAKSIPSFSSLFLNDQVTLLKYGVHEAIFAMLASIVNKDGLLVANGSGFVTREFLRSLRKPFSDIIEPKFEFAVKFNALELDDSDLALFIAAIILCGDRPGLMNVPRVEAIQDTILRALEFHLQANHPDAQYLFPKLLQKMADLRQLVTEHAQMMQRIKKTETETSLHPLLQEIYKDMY
On the technique in general: Quantitative high-throughput screening tests each substance at several concentrations.
Consider `Cc1ccc(S(=O)(=O)Oc2ccc(N=Nc3ccc(-c4ccc(N=Nc5c(O)ccc6cc(S(=O)(=O)O)cc(S(=O)(=O)O)c56)c(C)c4)cc3C)cc2)cc1`, for which the Potency result is “inactive”. With `COc1ccc(Cc2cnc(N)nc2N)cc1OC`, the Potency entry is “inactive”. Take `Cc1c2oc3c(C)ccc(C(=O)N[C@@H]4C(=O)N[C@H](C(C)C)C(=O)N5CCC[C@H]5C(=O)N(C)CC(=O)N(C)[C@@H](C(C)C)C(=O)O[C@@H]4C)c3nc-2c(C(=O)N[C@@H]2C(=O)N[C@H](C(C)C)C(=O)N3CCC[C@H]3C(=O)N(C)CC(=O)N(C)[C@@H](C(C)C)C(=O)O[C@@H]2C)c(N)c1=O` (I: T[dV]P[Sar][NMeV] / II: T[dV]P[Sar][NMeV]; ester I:1-I:C, II:1-II:C; linker I:N-II:N via Actinocin(9to1)): the Potency is 1.7 nM (active) and 11.9 nM (active). On the same count and under the same terms, the result for `O=S(=O)(O)c1ccc2nc(-c3ccccc3)[nH]c2c1` reads “inactive”; that for `CCCC(=O)c1ccccc1`, “inactive”.

For another experiment, the target named is Bile acid receptor (Homo sapiens) (UniProt Q96RI1). Put plainly: qHTS assay to identify small molecule antagonists of the farnesoid-X-receptor (FXR) signaling pathway (AID 743217; active = well fitted inhibition curve with a large enough effect in the signal ratio in the repeat runs, not every such curve was filed as active; the % refers to the signal ratio). Conditions: HEK293T FXR-UAS-bla, beta-lactamase ratio, CDCA-stimulated, 16 h; series mostly up to 62.6 µM. Put shortly:
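FXR-UAS-bla HEK 293T cells (beta-lactamase reporter) given compound plus chenodeoxycholic acid (50 uM final), 16 h at 37C. LiveBLAzer B/G FRET substrate added for 2 h at room temperature; fluorescence read.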
Take `Cc1ccc(S(=O)(=O)Oc2ccc(N=Nc3ccc(-c4ccc(N=Nc5c(O)ccc6cc(S(=O)(=O)O)cc(S(=O)(=O)O)c56)c(C)c4)cc3C)cc2)cc1`: the Potency entry is “inactive”. For `COc1ccc(Cc2cnc(N)nc2N)cc1OC`, the Potency result was “inactive”. Regarding `O=S(=O)(O)c1ccc2nc(-c3ccccc3)[nH]c2c1`, the Potency entry was “inactive”. Turning to `Nc1ccc(O)cc1`, the Potency entry was “inactive”.

Tested on in the next experiment: not listed separately
Put plainly: qHTS assay to identify small molecule agonists of the farnesoid-X-receptor (FXR) signaling pathway - cell viability counter screen (AID 743218; active = well fitted cell-killing curve with a large enough effect in the repeat runs; also: nearly all actives have a fitted effect of over 45% in size; also: potency is read from the fitted curve at half-maximal effect). Conditions: FXR-bla HEK293T viability, CellTiter-Glo luminescence, 16 h; series mostly up to 62.6 µM. Put shortly:
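FXR-UAS-bla HEK 293T cells exposed to compounds for 16 h at 37C. Cytotoxicity read in the same wells by CellTiter-Glo luminescence after 30 min at room temperature, following the beta-lactamase FRET read.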
For `CN(C)c1ccc(C(=C2C=CC(=[N+](C)C)C=C2)c2ccccc2)cc1`, the Potency is 437 nM (active) and 2.37 µM (active). Turning to `CC1=C(C=O)C(C)(C)CC=C1`, the Potency entry was “inactive”. On the same count and under the same terms, the entry for `CC(C)CCOCc1ccccc1` is “inactive”; for `CC(C)(C)c1ccccc1` it is “inactive”. Regarding `CCCCC/C=C/CC1CC(=O)OC1=O` (configuration not stated), the Potency entry was “inactive”.

Take `O=S(=O)(O)c1ccc2nc(-c3ccccc3)[nH]c2c1`: the Potency result was “inactive”.

On to `O`, for which the Potency entry was “inactive”. In the case of `Nc1cc(Cl)c(-c2cc(Cl)c(N)cc2Cl)cc1Cl`, the Potency was 43.6 µM (active) and 12.3 µM (active). For `Nc1ccc2cc3ccccc3cc2c1`, the Potency entry was “inactive”. For the molecule `O=C(Nc1ccccc1SSc1ccccc1NC(=O)c1ccccc1)c1ccccc1`, the Potency entry was “inactive”. Consider `CCCCCC(=O)O[C@]1(C(C)=O)CC[C@H]2[C@@H]3CCC4=CC(=O)CC[C@]4(C)[C@H]3CC[C@@]21C`, for which the Potency is 43.4 µM (active).

In the case of `CC(C)(C)NC(=O)[C@@H]1CN(Cc2cccnc2)CCN1C[C@@H](O)C[C@@H](Cc1ccccc1)C(=O)N[C@H]1c2ccccc2C[C@H]1O`, the Potency entry is “inactive”.

`CCCCCCCCCCCCCCCCCl`: the Potency entry was “inactive”. `CCC(CO)(CO)COCC(CC)(CO)CO`: the Potency result was “inactive”. As to `CCN(CC)c1ccc2c(C)cc(=O)oc2c1`, the Potency entry is “inactive”. The same measure, in the same setting: the figure for `CCCCCCCCCCCCCC[P+](CCCC)(CCCC)CCCC` is 19.4 µM (active) and 24.5 µM (active); for `CC(N)=O` it is “inactive”; for `NCCO` it is “inactive”. For `Nc1nc(=S)c2[nH]cnc2[nH]1`, the Potency result was “inactive”. Regarding `CNCCC(Oc1ccc(C(F)(F)F)cc1)c1ccccc1` (configuration not stated), the Potency was 21.6 µM (active). Consider `O=C(Oc1ccccc1)c1ccccc1O`, for which the Potency entry was “inactive”. As to `CC(C(O)c1ccc(O)cc1)N1CCC(Cc2ccccc2)CC1` (configuration not stated), the Potency entry was “inactive”.

The next experiment has as its target Bile acid receptor (Homo sapiens) (UniProt Q96RI1). Put plainly: qHTS assay to identify small molecule agonists of the farnesoid-X-receptor (FXR) signaling pathway (AID 743220; active = well fitted activation curve with a large enough effect in the signal ratio in the repeat runs, not every such curve was filed as active; the % refers to the signal ratio; also: potency is read from the fitted curve at half-maximal effect). Conditions: HEK293T FXR-UAS-bla, beta-lactamase FRET ratio, 16 h; series mostly up to 62.6 µM. Put shortly: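 Beta-lactamase reporter under UAS control in GeneBLAzer FXR HEK 293T cells (5000/well) measured with LiveBLAzer FRET substrate after 2 h at room temperature. Compound exposure lasted 16 h at 37C.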
On to `Cc1ccc(S(=O)(=O)Oc2ccc(N=Nc3ccc(-c4ccc(N=Nc5c(O)ccc6cc(S(=O)(=O)O)cc(S(=O)(=O)O)c56)c(C)c4)cc3C)cc2)cc1`, for which the Potency entry is “inactive”. Consider `COc1ccc(Cc2cnc(N)nc2N)cc1OC`, for which the Potency result is “inactive”.

Consider `O=S(=O)(O)c1ccc2nc(-c3ccccc3)[nH]c2c1`, for which the Potency result is “inactive”. Consider `Nc1ccc(O)cc1`, for which the Potency was 20.3 µM (active) and inactive.

Tested on in the next experiment: not listed separately
Put plainly: qHTS assay to identify small molecule antagonists of the farnesoid-X-receptor (FXR) signaling pathway - cell viability counter screen (AID 743221). Also: nearly all actives have a fitted effect of over 50% in size. Also: potency is read from the fitted curve at half-maximal effect. Conditions: FXR-bla HEK293T viability, CellTiter-Glo luminescence, 16 h; series mostly up to 62.6 µM. Put shortly:
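Quantitative HTS of the Tox21 10K library run in parallel with the beta-lactamase reporter read. HEK 293T cells carrying a UAS-driven bla reporter got compound and 50 uM CDCA (final) for 16 h; ATP-based luminescence followed.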
Consider `O=C(O)CP(=O)(O)O`, for which the Potency result is “inactive”. As for `CN(C)c1ccc(C(=C2C=CC(=[N+](C)C)C=C2)c2ccccc2)cc1`, the Potency is 617 nM (active) and 1.5 µM (active). Regarding `Cc1ccc(S(=O)(=O)Oc2ccc(N=Nc3ccc(-c4ccc(N=Nc5c(O)ccc6cc(S(=O)(=O)O)cc(S(=O)(=O)O)c56)c(C)c4)cc3C)cc2)cc1`, the Potency entry is “inactive”. Consider `CC1=C(C=O)C(C)(C)CC=C1`, for which the Potency entry is “inactive”. Same read-out and setting: the entry for `CC(C)CCOCc1ccccc1` is “inactive”; for `CC(C)(C)c1ccccc1` it is “inactive”; for `COc1ccc(Cc2cnc(N)nc2N)cc1OC` it is “inactive”. Same read-out and setting: the entry for `Cc1c2oc3c(C)ccc(C(=O)N[C@@H]4C(=O)N[C@H](C(C)C)C(=O)N5CCC[C@H]5C(=O)N(C)CC(=O)N(C)[C@@H](C(C)C)C(=O)O[C@@H]4C)c3nc-2c(C(=O)N[C@@H]2C(=O)N[C@H](C(C)C)C(=O)N3CCC[C@H]3C(=O)N(C)CC(=O)N(C)[C@@H](C(C)C)C(=O)O[C@@H]2C)c(N)c1=O` (I: T[dV]P[Sar][NMeV] / II: T[dV]P[Sar][NMeV]; ester I:1-I:C, II:1-II:C; linker I:N-II:N via Actinocin(9to1)) is “inactive”; for `CC(C)(C)NCC(O)c1cc(O)cc(O)c1` (configuration not stated) it is “inactive”. For `Cc1cc(C2(c3cc(C)c(O)cc3C)OS(=O)(=O)c3ccccc32)c(C)cc1O`, the Potency result was “inactive”. In the case of `CC(C)(C)c1ccc(O)c(C(C)(C)C)c1`, the Potency was 54.9 µM (active). `CCCCC/C=C/CC1CC(=O)OC1=O` (configuration not stated): the Potency result is “inactive”. With `O=S(=O)(O)c1ccc2nc(-c3ccccc3)[nH]c2c1`, the Potency is 7.39 µM (active).

As to `CC(=O)CC(C)=O`, the Potency result was “inactive”. Regarding `O`, the Potency result is “inactive”. On to `O=C(O[C@@H]1Cc2c(O)cc(O)cc2O[C@@H]1c1cc(O)c(O)c(O)c1)c1cc(O)c(O)c(O)c1`, for which the Potency result was “inactive”. In the case of `Nc1cc(Cl)c(-c2cc(Cl)c(N)cc2Cl)cc1Cl`, the Potency is 38.9 µM (active).

In the case of `O=C1OC2(c3ccc(O)cc3Oc3cc(O)ccc32)c2ccccc21`, the Potency entry is “inactive”.

For `Nc1ccc(O)cc1`, the Potency entry was “inactive”.

With `Nc1ccc2cc3ccccc3cc2c1`, the Potency result is “inactive”.

As for `CCC(C)(C)C(=O)O[C@H]1C[C@@H](C)C=C2C=C[C@H](C)[C@H](CC[C@@H]3C[C@@H](O)CC(=O)O3)[C@H]21`, the Potency is 11 µM (active). Same read-out and setting: the entry for `O=C(Nc1ccccc1SSc1ccccc1NC(=O)c1ccccc1)c1ccccc1` is “inactive”; for `CC(C)(C)NC(=O)[C@@H]1CN(Cc2cccnc2)CCN1C[C@@H](O)C[C@@H](Cc1ccccc1)C(=O)N[C@H]1c2ccccc2C[C@H]1O` it is “inactive”; for `CCCCCCCCCCCCCCCCCl` it is “inactive”. `CCC(CO)(CO)COCC(CC)(CO)CO`: the Potency result is “inactive”. Still for that read-out and setting: the result for `c1cc(C(c2ccc(OCC3CO3)cc2)C(c2ccc(OCC3CO3)cc2)c2ccc(OCC3CO3)cc2)ccc1OCC1CO1` (configuration not stated) reads “inactive”. Consider `CCCC(=O)c1ccccc1`, for which the Potency result was “inactive”. Regarding `CC(C)(c1ccccc1)c1ccc(Nc2ccc(C(C)(C)c3ccccc3)cc2)cc1`, the Potency entry is “inactive”. Same read-out and setting: the entry for `CCN(CC)c1ccc2c(C)cc(=O)oc2c1` is “inactive”; for `CCCCCCCCCCCCCC[P+](CCCC)(CCCC)CCCC` it is 21.8 µM (active) and 21.9 µM (active); for `CC(N)=O` it is “inactive”. For the molecule `O=C1NCC2(CCN(CCc3ccccc3)CC2)O1`, the Potency entry is “inactive”. For `NCCO`, the Potency entry was “inactive”. Same read-out and setting: the result for `Nc1nc(=S)c2[nH]cnc2[nH]1` reads “inactive”; that for `CNCCC(Oc1ccc(C(F)(F)F)cc1)c1ccccc1` (configuration not stated), 48.4 µM (active); that for `O=C(Oc1ccccc1)c1ccccc1O`, “inactive”.

Turning to `CC(C(O)c1ccc(O)cc1)N1CCC(Cc2ccccc2)CC1` (configuration not stated), the Potency entry is “inactive”.
